AmpC no deterg – qHTS Inhibitors of AmpC Beta-Lactamase (assay without detergent). AmpC nitrocefin hydrolysis, absorbance 480 nm, 0.0001% Triton. Potency, µM (doses to about 57.1 µM), without a hit: at the highest dose activity change, negative = inhibition, most hits filed as inhibitors. 0.52% of 330,000 active;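 note: plate controls were no compound for no effect and no enzyme for full effect; nearly all actives have a fitted effect of over 20% in size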
Target sequence (P00811 whole entry, looked up): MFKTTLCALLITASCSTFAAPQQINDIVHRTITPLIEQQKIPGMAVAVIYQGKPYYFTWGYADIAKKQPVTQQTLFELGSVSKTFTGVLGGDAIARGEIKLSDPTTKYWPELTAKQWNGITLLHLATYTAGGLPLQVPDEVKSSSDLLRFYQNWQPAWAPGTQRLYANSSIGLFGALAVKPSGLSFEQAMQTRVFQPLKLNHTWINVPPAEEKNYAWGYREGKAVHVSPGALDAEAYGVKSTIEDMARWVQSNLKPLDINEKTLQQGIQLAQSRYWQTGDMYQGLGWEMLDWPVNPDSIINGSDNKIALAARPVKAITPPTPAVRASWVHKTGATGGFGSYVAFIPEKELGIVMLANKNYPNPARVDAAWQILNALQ
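20 mM phosphate pH 7.0 + 0.01% (detergent screen) or 0.0001% Triton X-100; 5.3 nM AmpC reagent; cpd preinc 15 min RT; nitrocefin (800 uM stock) to start; A480 q20 s × 4 min; Activity was normalised to no-enzyme and no-compound control wells.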
SARS PLpro yeast – qHTS of Yeast-based Assay for SARS-CoV PLP | AID 485353, 2010 | Potency, µM (highest dose often 32.9 µM), inactives show at the highest dose activity, positive = growth rescue, usual class: activators | 0.19% of 330,000 active | S. cerevisiae expressing SARS-CoV PLpro, growth rescue; calls by dose curve; note: 0% is about no effect; nearly all actives have a fitted effect of over 55% in size
Pf growth 48h – Primary qHTS for delayed death inhibitors of the malarial parasite plastid, 48 hour incubation | P. falciparum luciferase growth in erythrocytes, 48 h | Potency, µM (doses to about 28.7 µM), for the others: top-dose activity change, negative = inhibition, most hits filed as inhibitors | 5.9% of 310,000 active | AID 504832, 2011; note: % is set by controls: 0 for no effect and ±100 for the full control effect
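A one-generation exposure of luciferase-tagged malaria parasites in RPMI 1640/Albumax erythrocyte culture, 37 C and 5% CO2. Inhibition is inferred from decreased luminescence after adding detection reagent.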
Pf growth 96h – Primary qHTS for delayed death inhibitors of the malarial parasite plastid, 96 hour incubation | Potency, µM (top dose mostly 28.7 µM), without a hit: top-dose activity change, negative = inhibition, usual class: inhibitors | P. falciparum luciferase reporter growth, 96 h | AID 504834, 2011 | 6.9% of 320,000 active; note: % is set by controls: 0 for no effect and ±100 for the full control effect
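Two-generation exposure (96 h) targets delayed-death phenotype. Reporter parasites carrying integrated firefly luciferase, in red cells at 2% hematocrit and 0.05% parasitemia final, kept at 37 C, 5% CO2; luminescence loss indicates inhibition.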
AmpC detergent – qHTS Inhibitors of AmpC Beta-Lactamase (assay with detergent). Potency, µM (series often up to 114 µM), inactives show at the highest dose activity change, negative = inhibition, most hits filed as inhibitors. AmpC hydrolysis of nitrocefin, absorbance 480 nm, 0.01% Triton. 0.041% of 370,000 active;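 note: 0% = no-compound wells and -100% = no-enzyme wells; nearly all actives have a fitted effect of over 25% in size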
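20 mM phosphate pH 7.0 + 0.01% (detergent screen) or 0.0001% Triton X-100; 5.3 nM AmpC reagent; cpd preinc 15 min RT; nitrocefin (800 uM stock) to start; A480 q20 s × 4 min; Activity was normalised to no-enzyme and no-compound control wells.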
Sm TGR inh – qHTS Assay for the Inhibitors of Schistosoma Mansoni Peroxiredoxins | Schistosoma mansoni thioredoxin glutathione reductase (TGR), Q962Y6 | purified TGR, DTNB reduction, TNB absorbance 405 nm | Potency, µM (highest dose often 114 µM), for the others: at the highest dose activity change, negative = inhibition, hits mostly inhibitors | 3% of 360,000 active | AID 485364, 2010; note: % is set by controls: 0 for no effect and ±100 for the full control effect; nearly all actives have a fitted effect of over 60% in size
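Kinetic colorimetric format: TGR-catalysed, NADPH-driven DTNB reduction monitored via TNB absorbance. Enzyme dispensed at 20 nM; compound exposure 15 min at room temperature before reaction start.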
Starred values were filed as active, the others as inactive; ? = inconclusive; / = not tested or not shown; [ ] = remark or other dose. Compounds with a hit are over-represented: about 12% of the library has one in this group of screens. Unless noted, calls come from the whole dose curve; as a rule, active = well fitted curve in the direction sought with a large enough effect; inconclusive = small, poorly fitted or top-dose-only effect, or another doubt; inactive = no such curve, though single readings can be large; an effect the other way counts as inactive or inconclusive. Potency is the fitted concentration of half-maximal effect.

SMILES | AmpC no deterg | SARS PLpro yeast | Pf growth 48h | Pf growth 96h | AmpC detergent | Sm TGR inh
COc1ccc(C2CC(c3cccs3)=NN2C(=O)CSc2nc(=O)n3ccccc3n2)cc1 (stereo not given) | ? | 1.5% | 13.1µM* | 8.28µM* | 0.2% | -0.5%
O=C(NCc1cccnc1)/C(=C\c1ccc(-c2cccc(Cl)c2)o1)S(=O)(=O)c1ccccc1 | 2.1% | ? | 9.28µM* | ? | 5.1% | 17.8µM*
O=C(N/N=C/c1ccccc1O)c1ccncc1 | -15.1% | / | 9.28µM* | 11.7µM* | ? | 1.2%
COc1cc(/C=C2\SC(=S)N(CCC(=O)Nc3ccccc3O)C2=O)cc(OC)c1OC | -24.7% | 2.2% | ? | 13.1µM* | -12.2% | 8.7%
O=C(NC1(C(F)(F)F)N=C(c2ccccc2)N(Cc2ccccc2)C1=O)c1ccc(F)cc1 (stereo not given) | / | / | / | / | -1.4% | 0.3%
COc1ccc(Nc2nnc(SC(C(=O)Nc3ccc(OC)c(Cl)c3)c3ccccc3)s2)cc1 (stereo not given) | ? | -13.3% | ? | 9.28µM* | -0.3% | -7.2%
CCOC(=O)c1c(C)[nH]c(C(=O)OCC(=O)Nc2ccc(OCC)cc2)c1C | -25.4% | 4.1% | 37.0% | / | -1.7% | 2.3%
CCOc1ccc(-c2oc3cc(Cl)ccc3c(=O)c2O)cc1OC | / | / | / | / | 5.4% | -2.1%
O=C(c1ccco1)N1CCN(S(=O)(=O)c2ccc3c(c2)CCN3C(=O)C2CCC2)CC1 | 75.7% | 7.6% | 13.1µM* | -6.2% | -2.8% | -10.6%
Cc1ccc(C(=O)Nc2cc(Cl)ccc2OC(=O)c2ccc(C)cc2)cc1 | -37.5% | -7.1% | ? | 0.465µM* | ? | 1.8%
Cc1ccc(NC(=O)NC(=O)COc2c(F)c(F)cc(F)c2F)c(C)c1 | -14.3% | 2.9% | / | / | / | /
COc1ccc(-c2csc(Nc3ccc(S(=O)(=O)Nc4cc(OC)nc(OC)n4)cc3)n2)cc1 | -23.6% | 5.4% | 29.0% | 14.7µM* | -14.1% | -11.2%
CCOC(=O)C1CCN(S(=O)(=O)c2ccc3c(c2)CCCN3C(C)=O)CC1 | 12.4% | 4.9% | -8.3% | / | 2.8% | 5.2%
CCN1CCN(C(c2ccc(OC)cc2)c2c(O)cc(C)n(Cc3ccco3)c2=O)CC1 (stereo not given) | / | / | / | / | -1.4% | 5.62µM*
COC(=O)c1ccc(-n2c(C)cc(C(=O)COC(=O)C3=COCCO3)c2C)cc1 | -7.2% | -3.0% | / | / | / | /
COc1nc(N)nc2nc[nH]c12 | -20.3% | -1.7% | -6.3% | 18.5% | -7.1% | -14.9%
CCNc1nc(NC(C)C)nc(Oc2ccc(OCCOc3ccc(C)cc3)nn2)n1 | 110.5% | -5.8% | ? | 11.7µM* | 3.7% | 1.1%
COc1ccc(C(C)=O)cc1COC(=O)c1cnc(Cl)c(Cl)c1 | -10.6% | -2.9% | -6.9% | -6.8% | -3.6% | 1.41µM*
CC(C)c1ccc(CN(C(=O)c2ccco2)C2CCS(=O)(=O)C2)cc1 (stereo not given) | 48.6% | -0.9% | -12.5% | ? | -10.2% | 5.5%
Cn1c(=O)c(C(=O)CN2CCCc3ccccc32)c(N)n(Cc2ccccc2)c1=O | 33.6% | 6.1% | ? | / | 0.0% | 0.0%
Cc1ccc(-c2csc(Nc3ccc(S(N)(=O)=O)cc3)n2)o1 | -55.1% | 14.0% | -2.0% | 1.3% | 1.7% | 1.78µM*
O=C(COC(=O)c1ccccc1C(=O)N1CCN(c2ccccc2)CC1)Nc1ccc(F)cc1 | 44.5% | 0.5% | -9.3% | / | 2.5% | -0.6%
COC(=O)C1=C(C)N(Cc2ccccc2)C(=NCc2cc(OC)c(OC)c(OC)c2)N[C@H]1c1ccccc1 | -23.6% | 1.9% | ? | ? | -10.9% | -0.1%
C/C(=N\NC(=S)NCC(C)(C)C)c1cc(F)cc(F)c1O | -38.6% | -1.6% | 0.294µM* | ? | 8.6% | 6.3%
O=C(C1CC1)N1CCCC(c2ccc(Cl)cc2)=N1 | 19.2% | -3.6% | 46.2% | -7.3% | -14.0% | 1.4%
SMILES | AmpC no deterg | SARS PLpro yeast | Pf growth 48h | Pf growth 96h | AmpC detergent | Sm TGR inh
CCN(CC)C(=O)c1ccc(NS(=O)(=O)c2ccc3[nH]c(=O)[nH]c3c2)cc1 | 147.1% | -1.5% | 11.7µM* | 8.28µM* | -6.6% | 0.0%
Cc1ccc(-c2csc(NC(=O)Cc3ccc(F)cc3)n2)o1 | ? | -6.6% | -2.9% | -17.8% | 9.4% | 7.08µM*
NC(=O)CC(NC(=O)c1ccc(Br)cc1)c1ccc(N2CCCCCCC2)c([N+](=O)[O-])c1 (stereo not given) | 14.1% | -1.0% | 20.4% | 2.94µM* | ? | 0.2%
CC(=O)Nc1ccc(Nc2nc(Cl)nc(Nc3ccc(NC(C)=O)cc3)n2)cc1 | -4.5% | 0.3% | -4.9% | 4.0% | -0.3% | 35.5µM*
CN(C)CCn1c(=O)n(-c2ccc(F)cc2)c(=O)c2c3c(sc21)CCCCC3 | 21.9% | -0.1% | ? | ? | 14.0% | 20.0%
CC(=O)Nc1ccc(NC(=O)CSc2ccc(-c3cccs3)nn2)cc1 | -39.9% | -0.1% | 187.9% | 253.3% | -14.3% | -7.1%
COc1ccc(NC(=O)c2ccc3nc(CCc4ccccc4)oc3c2)cc1 | / | / | / | / | 15.7% | 1.8%
CCC(C(=O)Nc1cccc(S(=O)(=O)N(C)c2ccccc2)c1)c1ccccc1 (stereo not given) | -13.3% | -0.7% | 9.28µM* | ? | 6.2% | 0.7%
Cc1ccc(-c2cc(C(=O)Nc3ccc(S(=O)(=O)Nc4cc(C)on4)cc3)c3ccccc3n2)c(C)c1 | 10µM* | 6.7% | ? | 7.38µM* | ? | 8.4%
Cc1ccccc1-n1c(SCC(=O)c2c(N)n(C)c(=O)n(C)c2=O)nc2sc3c(c2c1=O)CCCC3 | -5.3% | 16.2% | 3.7µM* | 0.928µM* | -0.3% | 0.7%
O=C(N/N=C/C=C/c1ccccc1[N+](=O)[O-])c1ccncc1 | -25.2% | 0.4% | 46.1% | 45.9% | 4.8% | -2.1%
CCc1nc2nc(C)c(NS(=O)(=O)c3ccc(C(C)(C)C)cc3)c(=O)n2[nH]1 | / | / | / | / | -4.2% | -1.9%
COc1ccc(C(CC(=O)NCc2ccc(Cl)cc2)N2Cc3ccccc3C2=O)cc1OC (stereo not given) | / | / | / | / | 8.6% | 2.7%
CC(C)c1ccc(S(=O)(=O)N2CCN(CC(=O)c3ccc(O)c(O)c3)CC2)cc1 | -32.4% | -4.4% | -38.2% | -26.1% | ? | 25.1µM*
CC(C)C(c1nnnn1C1CCCC1)N1c2ccccc2CC1C (stereo not given) | 28.9% | -32.4% | 3.7µM* | ? | -1.5% | 6.7%
CSc1ccc(NC(=O)Nc2ccc(C(=O)NCC(=O)O)cc2)cc1 | -38.0% | 0.5% | 140.9% | 4.6% | -3.5% | 159.7%

Assay outcomes: PubChem, National Center for Advancing Translational Sciences (NCATS)
